# In PubChem BioAssay (NCATS):
# Inconclusive results are not listed. Where a call stands in place of a potency, no number is given. Active and inactive are the calls of the source. The call rests on the fitted dose curve; in most records, active means well fitted curve in the direction sought with a large enough effect; inconclusive means small, poorly fitted or top-dose-only effect, or another doubt; inactive means no such curve, though single readings can be large; an effect the other way counts as inactive or inconclusive.
# How the values were obtained:
# [1] = Quantitative High-Throughput drug screen in 47 multiple myeloma cell lines against the NCATS MIPE library collection: Karpas25_ECACC cell viability assay (AID 1918968; further: nearly all actives have a fitted effect of over 35% in size); details: Karpas25 myeloma viability, CellTiter-Glo ATP, 48 h; series mostly up to 45.8 µM
# How it was run: (§1)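 Approved and investigational drugs from MIPE 4.0 were added by pin tool to 500 cells per well. After 48 hours at 37C, ATP-based CellTiter-Glo luminescence indicated remaining viability.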
# [2] = Quantitative High-Throughput drug screen in 47 multiple myeloma cell lines against the NCATS MIPE library collection: KMS12BM_JCRB cell viability assay (AID 1918971); details: KMS12BM myeloma viability, CellTiter-Glo ATP, 48 h; series mostly up to 45.8 µM; further: nearly all actives have a fitted effect of over 35% in size
# How it was run: (§2)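 Inhibition of cell viability is measured here. Each line was plated at 500 cells per well, treated with MIPE 4.0 drugs, kept 48 hours at 37C, then assayed for ATP content by CellTiter-Glo luminescence.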
# [3] = Quantitative High-Throughput drug screen in 47 multiple myeloma cell lines against the NCATS MIPE library collection: KMS12PE_JCRB cell viability assay (AID 1918972); details: KMS12PE myeloma viability, CellTiter-Glo ATP, 48 h; series mostly up to 45.8 µM; further: nearly all actives have a fitted effect of over 30% in size
# How it was run: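 We plated 500 myeloma cells per well, pinned in MIPE 4.0 compounds, and incubated for 48 hours at 37C. ATP was then quantified with CellTiter-Glo, with DMSO and media-only wells defining 100% and 0%.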
# [4] = Quantitative High-Throughput drug screen in 47 multiple myeloma cell lines against the NCATS MIPE library collection: MMM1_PLB cell viability assay (AID 1918976); details: MMM1 myeloma cells viability, CellTiter-Glo, 48 h; series mostly up to 45.8 µM; further: nearly all actives have a fitted effect of over 35% in size
# How it was run: (§3)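 Plated at 500 cells per well, myeloma lines received MIPE 4.0 compounds by pin tool. Following 48 h culture at 37 °C, CellTiter-Glo luminescence gave viability relative to DMSO and media-only controls.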
# [5] = Quantitative High-Throughput drug screen in 47 multiple myeloma cell lines against the NCATS MIPE library collection: NCIH929_DSMZ cell viability assay (AID 1918978); details: NCI-H929 myeloma viability, CellTiter-Glo ATP, 48 h; series mostly up to 45.8 µM; further: nearly all actives have a fitted effect of over 35% in size
# How it was run: as §3
# [6] = Quantitative High-Throughput drug screen in 47 multiple myeloma cell lines against the NCATS MIPE library collection: KMS21BM_JCRB cell viability assay (AID 1918974); details: ATP luminescence, 48 h; viability: at 45.8 µM (top of the series) unless noted
# How it was run: as §1
# [7] = Quantitative High-Throughput drug screen in 47 multiple myeloma cell lines against the NCATS MIPE library collection: KMS27_JCRB cell viability assay (AID 1918970); details: KMS27 myeloma cells, CellTiter-Glo ATP viability, 48 h; series mostly up to 45.8 µM; further: nearly all actives have a fitted effect of over 30% in size
# How it was run: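 Viability inhibition screen, 48 h compound exposure, luminescent ATP read-out.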
# [8] = Quantitative High-Throughput drug screen in 47 multiple myeloma cell lines against the NCATS MIPE library collection: KMS20_JCRB cell viability assay (AID 1918973); details: CellTiter-Glo ATP, 48 h; series mostly up to 45.8 µM; further: nearly all actives have a fitted effect of over 45% in size
# How it was run: as §1
# [9] = Quantitative High-Throughput drug screen in 47 multiple myeloma cell lines against the NCATS MIPE library collection: KMS26_JCRB cell viability assay (AID 1918975); details: KMS26 myeloma cells viability, CellTiter-Glo ATP, 48 h; series mostly up to 45.8 µM; further: nearly all actives have a fitted effect of over 45% in size
# How it was run: as §2
# [10] = Quantitative High-Throughput drug screen in 47 multiple myeloma cell lines against the NCATS MIPE library collection: MOLP8_DSMZ cell viability assay (AID 1918977); details: MOLP8 myeloma viability, CellTiter-Glo ATP luminescence, 48 h; series mostly up to 45.8 µM; further: nearly all actives have a fitted effect of over 45% in size
# How it was run: as §3
# Potency means the concentration at half of the fitted maximal effect.
compound,measurement,setting,value
CCOC(=O)c1ncn2c1CN(C)C(=O)c1cc(F)ccc1-2,Potency,[1],inactive
same,Potency,[2],5.9 µM (active)
same,Potency,[3],inactive
same,Potency,[4],6.62 µM (active)
same,Potency,[5],inactive
COc1cc2c(c(OC)c1OC)-c1ccc(OC)c(=O)cc1[C@@H](NC(C)=O)CC2,Potency,[1],inactive
same,Potency,[3],inactive
same,Potency,[6],inactive
same,Potency,[5],inactive
NC(=O)OCC(COC(N)=O)c1ccccc1,Potency,[7],inactive
same,Potency,[2],inactive
same,Potency,[3],inactive
same,Potency,[8],inactive
same,Potency,[5],inactive
CC(C)Cc1ccc(C(C)C(=O)O)cc1 (configuration not stated),Potency,[7],inactive
same,Potency,[5],inactive
CN(CCOc1ccc(NS(C)(=O)=O)cc1)CCc1ccc(NS(C)(=O)=O)cc1,Potency,[1],inactive
same,Potency,[3],inactive
same,Potency,[9],inactive
same,Potency,[5],inactive
O=c1c(-c2ccc(O)cc2)coc2cc(O)cc(O)c12,Potency,[2],5.26 µM (active)
same,Potency,[3],2.64 µM (active)
N[C@@H](Cc1c[nH]c2ccc(O)cc12)C(=O)O,Potency,[7],inactive
same,Potency,[3],inactive
same,Potency,[9],inactive
same,Potency,[4],18.7 µM (active)
same,Potency,[5],inactive
O=c1c(O)c(-c2ccc(O)c(O)c2)oc2cc(O)cc(O)c12,Potency,[1],16.6 µM (active)
same,Potency,[5],7.43 µM (active)
CC[N+](CC)(CC)CCOc1cccc(OCC[N+](CC)(CC)CC)c1OCC[N+](CC)(CC)CC,Potency,[1],inactive
same,Potency,[9],inactive
same,Potency,[5],inactive
COC(=O)Nc1nc2ccc(C(=O)c3cccs3)cc2[nH]1,Potency,[2],0.0026 µM (active)
same,Potency,[9],0.296 µM (active)
same,Potency,[5],0.296 µM (active)
CC(C(=O)O)c1cccc(C(=O)c2ccccc2)c1 (configuration not stated),Potency,[1],13.2 µM (active)
same,Potency,[3],inactive
same,Potency,[4],0.833 µM (active)
same,Potency,[5],13.2 µM (active)
O=C(c1ccc(OCCN2CCCCC2)cc1)c1c(-c2ccc(O)cc2)sc2cc(O)ccc12,Potency,[7],20.9 µM (active)
same,Potency,[3],23.5 µM (active)
same,Potency,[8],16.6 µM (active)
same,Potency,[6],13.2 µM (active)
same,Potency,[9],20.9 µM (active)
same,Potency,[5],23.5 µM (active)
NCCS(=O)(=O)O,Potency,[2],inactive
same,Potency,[3],inactive
same,Potency,[8],inactive
same,Potency,[9],inactive
same,Potency,[5],inactive
CCc1cccc2c3c([nH]c12)C(CC)(CC(=O)O)OCC3 (configuration not stated),Potency,[7],inactive
same,Potency,[3],inactive
same,Potency,[9],inactive
same,Potency,[4],4.18 µM (active)
same,Potency,[5],inactive
COc1ccccc1N1CCN(CC(O)COc2cccc3ccccc23)CC1 (configuration not stated),Potency,[1],11.8 µM (active)
same,Potency,[3],inactive
same,Potency,[4],6.62 µM (active)
same,Potency,[5],inactive
COc1ccccc1OCCNCC(O)COc1cccc2[nH]c3ccccc3c12 (configuration not stated),Potency,[1],inactive
same,Potency,[9],23.5 µM (active)
COc1ccc(C2CNC(=O)C2)cc1OC1CCCC1 (configuration not stated),Potency,[7],inactive
same,Potency,[2],inactive
same,Potency,[3],inactive
same,Potency,[8],inactive
same,Potency,[9],inactive
same,Potency,[5],inactive
O=C(c1ccc(F)cc1)C1CCN(CCn2c(=O)[nH]c3ccccc3c2=O)CC1,Potency,[7],inactive
same,Potency,[2],inactive
same,Potency,[3],inactive
same,Potency,[9],inactive
same,Potency,[5],inactive
Cc1ccc(-c2cc(C(F)(F)F)nn2-c2ccc(S(N)(=O)=O)cc2)cc1,Potency,[3],4.18 µM (active)
COc1cc2nc(N(C)CCCNC(=O)C3CCCO3)nc(N)c2cc1OC (configuration not stated),Potency,[1],inactive
same,Potency,[3],inactive
same,Potency,[8],inactive
same,Potency,[5],inactive
Cc1cnc(C(=O)NCCc2ccc(S(=O)(=O)NC(=O)NC3CCCCC3)cc2)cn1,Potency,[7],inactive
same,Potency,[2],18.7 µM (active)
same,Potency,[3],14.8 µM (active)
same,Potency,[5],inactive
Clc1ccc(C(c2ccccc2Cl)C(Cl)Cl)cc1 (configuration not stated),Potency,[2],18.7 µM (active)
same,Potency,[9],18.7 µM (active)
same,Potency,[4],20.9 µM (active)
same,Potency,[10],26.4 µM (active)
CCC1(c2ccccc2)C(=O)NCNC1=O,Potency,[1],1.66 µM (active)
same,Potency,[9],inactive
same,Potency,[10],inactive
same,Potency,[5],1.32 µM (active)
CC(C)(C)C(=O)Oc1ccc(S(=O)(=O)Nc2ccccc2C(=O)NCC(=O)O)cc1,Potency,[7],inactive
same,Potency,[2],inactive
same,Potency,[3],inactive
same,Potency,[9],inactive
COc1ccc2c(c1)c(CC(=O)O)c(C)n2C(=O)c1ccc(Cl)cc1,Potency,[1],20.9 µM (active)
same,Potency,[8],9.35 µM (active)
same,Potency,[5],18.7 µM (active)
COc1ccccc1OCC(O)CN1CCN(CC(=O)Nc2c(C)cccc2C)CC1 (configuration not stated),Potency,[7],inactive
same,Potency,[2],inactive
same,Potency,[3],inactive
same,Potency,[8],inactive
same,Potency,[9],inactive
Nc1ccn([C@H]2CC[C@@H](CO)O2)c(=O)n1,Potency,[3],inactive
same,Potency,[9],inactive
same,Potency,[10],inactive
CC(COc1ccccc1)N(CCCl)Cc1ccccc1 (configuration not stated),Potency,[1],inactive
same,Potency,[5],inactive
NS(=O)(=O)c1cc2c(cc1Cl)NCNS2(=O)=O,Potency,[7],inactive
same,Potency,[3],inactive
same,Potency,[4],16.6 µM (active)
same,Potency,[5],inactive
CN1C2CCC1CC(OC(=O)C(CO)c1ccccc1)C2 (configuration not stated),Potency,[7],inactive
same,Potency,[2],inactive
same,Potency,[3],inactive
same,Potency,[8],inactive
same,Potency,[9],inactive
same,Potency,[4],inactive
same,Potency,[5],inactive
O=c1[nH]cc(F)c(=O)[nH]1,Potency,[3],4.69 µM (active)
same,Potency,[9],inactive
same,Potency,[4],5.9 µM (active)
CS(=O)(=O)Nc1ccc([N+](=O)[O-])cc1Oc1ccccc1,Potency,[7],inactive
same,Potency,[2],20.9 µM (active)
same,Potency,[3],inactive
same,Potency,[9],18.7 µM (active)
same,Potency,[4],11.8 µM (active)
same,Potency,[5],inactive
Cn1c(=O)c2c(ncn2C)n(C)c1=O,Potency,[2],inactive
same,Potency,[3],inactive
same,Potency,[5],inactive
CN1C(C(=O)Nc2ccccn2)=C(O)c2ccccc2S1(=O)=O,Potency,[2],inactive
same,Potency,[3],inactive
same,Potency,[9],inactive
same,Potency,[5],inactive
CC(C)(Oc1ccc(C2CC2(Cl)Cl)cc1)C(=O)O (configuration not stated),Potency,[2],inactive
same,Potency,[3],inactive
same,Potency,[4],inactive
same,Potency,[5],inactive
